We go through 45 molecules from PubChem BioAssay AID504333 (National Center for Advancing Translational Sciences (NCATS), 2011).

Among all 360,000 compounds or so, about 16,000 (4.4%) were called active. Roughly 9% stayed inconclusive and do not appear here. The call rests on the fitted dose curve; in most records, active means well fitted inhibition curve with a large enough effect; inconclusive means small, poorly fitted or top-dose-only effect; inactive means no such curve, though single readings can be large or run the other way. The list comes from a sample in which actives are over-represented; it also holds similar structures and randomly drawn compounds.
On the % scale 0 is the no-effect control and ±100 the full control effect; potency means the concentration at half of the fitted maximal effect.

In this assay the target is Bromodomain adjacent to zinc finger domain protein 2B (Homo sapiens) (UniProt Q9UIF8). Nature of the assay: qHTS Assay for Inhibitors of BAZ2B. Further: nearly all actives have a fitted effect of over 60% in size. To be noted: AlphaScreen BAZ2B-H3K14Ac peptide displacement; series mostly up to 114 µM; activity change, negative = inhibition: at the top concentration. A digest of the protocol: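 AlphaScreen luminescence quantifies BAZ2B engagement of H3K14Ac peptide; the protein and biotinylated peptide are both at 50 nM final, buffer PBS pH 7.4 with 0.01% Tween-20, all steps at room temperature.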
Chain of Bromodomain adjacent to zinc finger domain protein 2B (Homo sapiens) (Q9UIF8 whole entry, looked up, the tested form may be a part): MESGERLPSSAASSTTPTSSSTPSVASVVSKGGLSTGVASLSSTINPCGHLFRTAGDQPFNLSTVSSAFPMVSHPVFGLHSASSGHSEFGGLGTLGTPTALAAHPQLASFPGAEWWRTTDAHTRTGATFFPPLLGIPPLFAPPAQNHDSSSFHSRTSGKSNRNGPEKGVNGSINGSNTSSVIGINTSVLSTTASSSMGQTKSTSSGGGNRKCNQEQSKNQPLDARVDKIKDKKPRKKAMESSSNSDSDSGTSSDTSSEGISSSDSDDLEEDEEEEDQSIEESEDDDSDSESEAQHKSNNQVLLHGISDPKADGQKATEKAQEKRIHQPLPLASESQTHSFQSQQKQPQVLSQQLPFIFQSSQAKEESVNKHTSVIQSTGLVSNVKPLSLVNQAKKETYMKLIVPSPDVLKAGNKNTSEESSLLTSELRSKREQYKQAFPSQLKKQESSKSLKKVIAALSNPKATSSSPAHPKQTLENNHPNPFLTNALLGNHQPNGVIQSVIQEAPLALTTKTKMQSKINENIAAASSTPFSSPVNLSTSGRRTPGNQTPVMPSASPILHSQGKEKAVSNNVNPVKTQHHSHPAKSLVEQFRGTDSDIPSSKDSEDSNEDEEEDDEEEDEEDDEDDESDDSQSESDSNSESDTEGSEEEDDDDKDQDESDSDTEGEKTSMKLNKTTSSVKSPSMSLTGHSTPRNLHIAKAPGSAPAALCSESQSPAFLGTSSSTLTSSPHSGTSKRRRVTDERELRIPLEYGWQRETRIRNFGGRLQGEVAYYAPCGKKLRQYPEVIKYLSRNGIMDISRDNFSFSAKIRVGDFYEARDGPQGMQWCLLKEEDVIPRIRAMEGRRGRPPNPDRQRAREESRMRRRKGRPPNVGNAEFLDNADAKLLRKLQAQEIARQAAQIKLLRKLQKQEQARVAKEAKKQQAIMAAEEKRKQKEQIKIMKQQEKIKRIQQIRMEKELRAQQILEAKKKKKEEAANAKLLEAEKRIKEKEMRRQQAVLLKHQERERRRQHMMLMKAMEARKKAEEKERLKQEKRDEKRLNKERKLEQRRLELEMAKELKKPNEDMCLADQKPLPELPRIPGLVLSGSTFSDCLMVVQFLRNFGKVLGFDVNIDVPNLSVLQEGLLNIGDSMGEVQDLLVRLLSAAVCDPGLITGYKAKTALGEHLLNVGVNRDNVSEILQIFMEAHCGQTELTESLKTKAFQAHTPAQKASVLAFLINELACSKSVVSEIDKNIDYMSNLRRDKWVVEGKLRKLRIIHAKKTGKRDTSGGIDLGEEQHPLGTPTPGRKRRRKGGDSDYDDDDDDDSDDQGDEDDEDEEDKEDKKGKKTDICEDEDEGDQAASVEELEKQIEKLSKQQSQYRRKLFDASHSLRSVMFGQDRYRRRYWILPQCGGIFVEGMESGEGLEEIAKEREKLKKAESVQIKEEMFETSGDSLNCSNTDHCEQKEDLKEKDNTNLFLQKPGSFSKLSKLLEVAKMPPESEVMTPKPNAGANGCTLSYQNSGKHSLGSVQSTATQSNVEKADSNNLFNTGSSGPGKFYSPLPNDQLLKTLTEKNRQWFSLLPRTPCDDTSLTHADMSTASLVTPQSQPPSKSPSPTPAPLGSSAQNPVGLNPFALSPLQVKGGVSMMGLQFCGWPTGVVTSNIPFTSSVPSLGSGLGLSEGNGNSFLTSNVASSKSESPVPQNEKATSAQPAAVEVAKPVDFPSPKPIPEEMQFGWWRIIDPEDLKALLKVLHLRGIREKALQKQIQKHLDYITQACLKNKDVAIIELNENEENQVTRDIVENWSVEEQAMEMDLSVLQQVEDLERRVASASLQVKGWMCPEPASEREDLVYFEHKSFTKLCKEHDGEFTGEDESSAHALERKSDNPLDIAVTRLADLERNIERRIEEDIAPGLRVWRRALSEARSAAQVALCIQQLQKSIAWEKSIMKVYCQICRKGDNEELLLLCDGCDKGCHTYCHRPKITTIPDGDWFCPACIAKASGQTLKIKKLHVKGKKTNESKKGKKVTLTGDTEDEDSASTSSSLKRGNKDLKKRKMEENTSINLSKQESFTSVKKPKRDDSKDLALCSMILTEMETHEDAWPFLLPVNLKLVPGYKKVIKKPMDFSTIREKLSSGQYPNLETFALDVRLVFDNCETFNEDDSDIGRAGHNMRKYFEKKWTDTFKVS
`CCc1nnc(SCc2c(F)cccc2Cl)c2cc3sccc3n12`: the “activity change, negative = inhibition” value is -6.2% (inactive).
Still for that read-out and setting: as for `CCOC(=O)c1ccc(NC(=O)CC2C(=O)N(c3ccccc3)C(=O)N2Cc2cccs2)cc1` (stereo not given), the figure is -17.8% (inactive).
Regarding `Cc1cccc(Cn2cnc3c(N)c(C)c(C)cc32)c1`, the Potency was 56.2 µM (active).
For `COc1ccc(CC(=O)NCCc2sc3nc(-c4ccc(OC)cc4)nn3c2C)cc1`, the “activity change, negative = inhibition” value is -5% (inactive).
The same measure, in the same setting: as for `COc1ccc2c(c1)N(C)/C(=C1/SC(=S)N(NC(C)=O)C1=O)S2`, the figure is -7.93% (inactive); as for `Cc1nn(-c2ccccc2)c2c1C(c1cccc([N+](=O)[O-])c1)N(c1ccccc1)C(=O)N2` (stereo not given), -0.212% (inactive); as for `COc1ccccc1-n1c(-c2ccc(C)cc2)cn2c3c(=O)n(C)c(=O)n(C)c3nc12`, -25.8% (inactive).
Consider `COc1cccc(OC)c1C(=O)N1CCN(Cc2cccnc2)CC1`, for which the Potency was 50.1 µM (active).
The same measure, in the same setting: as for `Cc1cccc(N(C)C(=O)CS(=O)(=O)c2cccc3nsnc23)c1`, the entry is “inactive”.
Take `COC(=O)CCCC1=CC2=CC(=O)C(C)(OC(=O)c3cccs3)C(=O)C2=CN1CC1CC1` (stereo not given): the “activity change, negative = inhibition” value was -30.3% (inactive).
Regarding `CNC(=O)c1cccc2nc3ccccc3nc12`, the Potency is 50.1 µM (active).
`Cc1ccc(CSc2nc3cccnc3n2Cc2ccc(C(=O)NC3CC3)cc2)cc1`: the “activity change, negative = inhibition” value was 6.32% (inactive).
For the molecule `O=C(NCc1ccc(Cl)cc1)c1cc2c(nc3sccn32)s1`, the “activity change, negative = inhibition” value is -21.6% (inactive).
Take `COc1cccc(C2Nc3cccc4cccc(c34)N2)c1`: the Potency was 35.5 µM (active).
Regarding `COc1cc2c3c(c1)/C(=C1/SC(=S)NC1=O)C(=O)N3C(C)(C)C=C2C`, the Potency is 44.7 µM (active).
Regarding `CCOC(=O)C1CCCN(S(=O)(=O)c2cc(-c3cc(C)no3)ccc2OC)C1` (stereo not given), the “activity change, negative = inhibition” value was 0.155% (inactive).
Same read-out and setting: as for `O=C(CSCc1cnn(-c2ccccc2)c1-n1cccc1)NCc1ccccc1Br`, the figure is -3.98% (inactive).
Regarding `COC(=O)C(NC(C)=O)(Nc1nc2c(s1)CCCC2)C(F)(F)F` (stereo not given), the Potency was 56.2 µM (active).
In the case of `CCOC(=O)N1CCN(C(=O)CSc2nc(=O)n3cccc(C)c3n2)CC1`, the “activity change, negative = inhibition” value is 8.46% (inactive).
`COC(=O)c1cc(S(=O)(=O)N2CCN(c3cc(Cl)ccc3C)CC2)c[nH]1`: the “activity change, negative = inhibition” value is -34.9% (inactive).
With `COc1ccc2c(c1OC)C(=O)N(c1ncn[nH]1)C2`, the Potency is 56.2 µM (active).
In the case of `COc1ccc(CC(=O)N2CC(=O)Nc3ccc(Br)cc3C2c2ccc(F)cc2)cc1OC` (stereo not given), the “activity change, negative = inhibition” value is -14.3% (inactive).
With `COc1ccc(C(=O)CSc2c(C(C)C)cnc3c2c(=O)n(C)c(=O)n3C)cc1`, the “activity change, negative = inhibition” value is -7.25% (inactive).
Same read-out and setting: then `COCCCNC(=O)Cn1cc(/C=C(\C#N)C(=O)N2CCN(c3ccccc3)CC2)c2ccccc21`, with -9.82% (inactive); and `COc1ccccc1CNS(=O)(=O)c1cc(Br)cc2c1N(C(C)=O)C(C)C2` (stereo not given), with -0.972% (inactive).
Same read-out and setting: as for `Cc1ccccc1C(=O)NC(=S)Nc1ccc(N2CCN(C(=O)c3ccccc3)CC2)cc1`, the figure is 0.365% (inactive).
`CC1CCCN(c2csc3ccc(F)cc3c2=O)C1` (stereo not given): the “activity change, negative = inhibition” value is -14.5% (inactive).
Turning to `CCCCOc1ccc(CN2C(=O)C(=O)c3cc(Br)cc(C)c32)cc1OC`, the Potency was 6.31 µM (active).
Take `COc1cccc(C(=O)NC(=O)Nc2ccc(-c3cc(C(F)(F)F)nn3-c3ccccc3)cc2)c1`: the “activity change, negative = inhibition” value was -9.64% (inactive).
With `Cc1ccc(Cn2c(CCCNC(=O)C3CCCCC3)nc3ccccc32)cc1`, the “activity change, negative = inhibition” value is -12.3% (inactive).
Turning to `COc1ccc(CNc2nc(-c3ccccc3)nn2C(=O)c2ccccc2OC)cc1`, the “activity change, negative = inhibition” value is -2.25% (inactive).
Same read-out and setting: then `COC(=O)c1ccc(NC(=O)CCc2c(C)nn(-c3ccc(N4CCCC4)nn3)c2C)cc1`, with -25.5% (inactive); and `Cc1ccc(C(C)C)cc1OCC(=O)Nc1ccccc1N1CCCC1`, with -23.2% (inactive); and `Cc1ccc(C2=N/C(=C\c3ccc(OS(=O)(=O)c4ccc(C)cc4)cc3)C(=O)O2)cc1`, with -4% (inactive).
On the same count and under the same terms, as for `CC1=C(C(=O)OCC(C)C)C(c2ccc(OCc3ccccc3)cc2)N2C(=O)CCSC2=N1` (stereo not given), the figure is -11.9% (inactive).
Regarding `COc1ccc2c(c1)Cc1sc(NC(=O)c3ccccc3Br)nc1-2`, the “activity change, negative = inhibition” value is -32.6% (inactive).
Take `Cc1ccc2ncc(C(=O)Nc3ccc(OC(F)(F)F)cc3)c(=O)n2c1`: the “activity change, negative = inhibition” value was 2.09% (inactive).
With `CCc1cc2c(cc3c(=O)n(CC(=O)N4CCN(c5cc(Cl)ccc5C)CC4)ncn32)s1`, the “activity change, negative = inhibition” value is 5.16% (inactive).
Same read-out and setting: then `O=C(CN1CCCCCC1)NCCN1C(=O)S/C(=C\c2ccccc2Cl)C1=O`, with -16% (inactive); and `O=C(C1CC1)N1CCc2cc(Br)cc(S(=O)(=O)N3CCN(c4ccccc4F)CC3)c21`, with -3.75% (inactive); and `COC(=O)c1cccc(NC(=O)c2cccc(N3C(=O)CCC3=O)c2)c1`, with 12.5% (inactive).
In the case of `CC(C)(C)OC(=O)N1CCC(c2c(C(=O)NCc3ccccn3)cnn2-c2ccc(F)cc2)CC1`, the “activity change, negative = inhibition” value was 12.6% [at 57.1 µM] (inactive).
Consider `COc1ccc(-c2csc(NC(=O)COC(=O)c3ccc(Br)o3)n2)cc1`, for which the “activity change, negative = inhibition” value is -0.695% (inactive).
As to `COc1ccc(-c2noc(CSc3nc(C)cc(=O)[nH]3)n2)cc1OC`, the “activity change, negative = inhibition” value was -17.2% (inactive).
Same read-out and setting: then `O=C(Cc1ccc(Cl)cc1)NC(=S)Nc1ccccc1O`, with -24.5% (inactive).
